Some test systems named below: DU-145 prostate; K-562 leukemia; MALME-3M melanoma; MDA-MB-231 breast; RXF 393 renal; SF-268 CNS; SF-295 CNS; SF-539 CNS; UACC-257 melanoma.
Common to all, as to test: NCI-60 one-dose screen, 48 h (100 = growth as untreated, 0 = no growth, -100 = all killed)
The next experiment has as its system M14 melanoma. Particulars: 10 µM.

Where “and” joins values, the source holds several entries; their conditions need not be identical. Identical values can stand only once. Compounds without any hit were thinned out: in the full panel of roughly 83,000, 20% have a hit.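 Single-concentration screen, 48 h exposure, 96-well plates. Endpoint: percent growth. Below 10 = active.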 Calls of active or inactive are those of the source.

Take `COc1ccc2sc3cccc(NCCN(C)C)c3c(=O)c2c1`: the growth with DU-145 prostate (10 µM) was 53.6% (inactive) and 14.8% (inactive); in the experiment on K-562 leukemia (10 µM), 17.2% (inactive) and -40.4% (active); in the experiment with MALME-3M melanoma (10 µM), 18.6% (inactive) and -90.3% (active); with MDA-MB-231 breast (10 µM) it was 42.1% (inactive) and -72.9% (active); with RXF 393 renal (10 µM), 59.7% (inactive) and -15.9% (active); with SF-268 CNS (10 µM), 42.9% (inactive) and 12.4% (inactive). Besides, the growth in the experiment on SF-295 CNS (10 µM) was -16.7% (active) and -31.7% (active); with SF-539 CNS (10 µM), 49.8% (inactive) and -8.1% (active); with UACC-257 melanoma (10 µM) it was -83.3% (active); with M14 melanoma it was 59.1% (inactive) and -84.9% (active).

In the case of `CC/C(=C(\c1ccccc1)c1ccc(OCCN(C)C)cc1)c1ccccc1`, the growth with DU-145 prostate (10 µM) was 65.4% (inactive); in the experiment with DU-145 prostate (12.5 µM), 9.12% (active); in the experiment with K-562 leukemia (10 µM), 0.0322% (active); in the experiment on K-562 leukemia (12.5 µM) it was -38.6% (active); in the experiment on MALME-3M melanoma (10 µM), -67.5% (active); in the experiment on MALME-3M melanoma (12.5 µM) it was -95.7% (active). Also, the growth was 45.2% (inactive) in the experiment on MDA-MB-231 breast (10 µM); -26.4% (active) in the experiment on MDA-MB-231 breast (12.5 µM); -22.4% (active) in the experiment with RXF 393 renal (10 µM); -56.8% (active) in the experiment on RXF 393 renal (12.5 µM); 56.7% (inactive) in the experiment with SF-268 CNS (10 µM); 32.4% (inactive) in the experiment with SF-268 CNS (12.5 µM). The growth was 40.2% (inactive) with SF-295 CNS (10 µM); -68% (active) in the experiment on SF-295 CNS (12.5 µM); -95.2% (active) with SF-539 CNS (12.5 µM); -64.3% (active) with UACC-257 melanoma (10 µM); -34.3% (active) in the experiment on UACC-257 melanoma (12.5 µM); -75% (active) with M14 melanoma.

As for `CN(Cc1cnc2nc(N)nc(N)c2n1)c1ccc(C(=O)N[C@@H](CCC(=O)O)C(=O)O)cc1`, the growth with DU-145 prostate (2.5 µM) is 31.8% (inactive); in the experiment on DU-145 prostate (10 µM), 39.6% (inactive); with K-562 leukemia (2.5 µM), 23.8% (inactive); in the experiment on K-562 leukemia (10 µM) it was 23.3% (inactive); with MALME-3M melanoma (2.5 µM), 61.6% (inactive); in the experiment with MALME-3M melanoma (10 µM), 62% (inactive). Also, the growth is 71.1% (inactive) in the experiment with MDA-MB-231 breast (2.5 µM); 59.9% (inactive) in the experiment on MDA-MB-231 breast (10 µM); 18.7% (inactive) in the experiment with RXF 393 renal (2.5 µM); 13% (inactive) in the experiment on RXF 393 renal (10 µM); 36.8% (inactive) in the experiment on SF-268 CNS (2.5 µM); 25.1% (inactive) with SF-268 CNS (10 µM). The growth in the experiment on SF-295 CNS (2.5 µM) is 18.4% (inactive); in the experiment on SF-295 CNS (10 µM), 19.7% (inactive); with SF-539 CNS (2.5 µM), -3.25% (active); in the experiment on SF-539 CNS (10 µM) it was -0.266% (active); in the experiment on UACC-257 melanoma (2.5 µM) it was 9.31% (active); with UACC-257 melanoma (10 µM), 12% (inactive).

Consider `CC[C@@]1(O)C(=O)OCc2c1cc1n(c2=O)Cc2cc3c(CN(C)C)c(O)ccc3nc2-1`, for which the growth with DU-145 prostate (10 µM) was -18% (active); in the experiment on K-562 leukemia (10 µM), -22.7% (active); in the experiment on MALME-3M melanoma (10 µM), -11% (active) and -39.7% (active); in the experiment on MDA-MB-231 breast (10 µM), 35.9% (inactive) and 47.6% (inactive); in the experiment on RXF 393 renal (10 µM), -63.5% (active) and 11.3% (inactive); in the experiment with SF-268 CNS (10 µM) it was 6.03% (active) and 13.3% (inactive). Further, the growth was -31.3% (active) and -15% (active) in the experiment on SF-295 CNS (10 µM); -19% (active) and -42.7% (active) with SF-539 CNS (10 µM); -57.9% (active) and 5.98% (active) in the experiment with UACC-257 melanoma (10 µM); -7.26% (active) and -31.9% (active) in the experiment with M14 melanoma.

The record behind these values is PubChem BioAssay (NCI).
